Bioassay records deposited in PubChem BioAssay by National Center for Advancing Translational Sciences (NCATS).
A selection: hits, their analogues and other compounds. The true share with any hit is near 7.9%.
HCV inhibitor: blocks hepatitis C virus; Huh7.5.1 HCVcc-Cre infection, luciferase reporter, 44 h; Potency, µM (titrated, usually from 41.8 µM), without a hit: top-dose activity change, negative = inhibition, hits mostly inhibitors; actives 3.4% (n = 340,000); AID 651820; active = well fitted inhibition curve with a large enough effect; inconclusive = small, poorly fitted or top-dose-only effect, or another doubt; inactive = no such curve, though single readings can be large or run the other way; note: potency is the fitted concentration of half-maximal effect
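Antiviral activity was scored by luciferase reporter output from cells infected with HCVcc-Cre (~0.5 moi) in presence of compound, 44 h infection period, cells seeded 1,000/well 4 h prior.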
FMDV inh: blocks foot and mouth disease virus; FMDV antiviral cell-based qHTS; Potency, µM (doses to about 57.9 µM), for the others: at the highest dose activity change, negative = inhibition, usual class: inhibitors; actives 1.2% (n = 410,000); AID 1159524; calls by dose curve; tested in HEK293T cells; note: read-out not given here; potency is the fitted concentration of half-maximal effect; nearly all actives have a fitted effect of over 45% in size
LASV entry inh: Lassa virus entry inhibition; Lassa virus pseudotype entry inhibition, cell reporter; Potency, µM (titrated, usually from 37.9 µM), inactives show top-dose activity change, negative = inhibition, hits mostly inhibitors; actives 1.2% (n = 300,000); AID 540256; calls by dose curve; tested in HEK293 cells; note: potency is the fitted concentration of half-maximal effect; nearly all actives have a fitted effect of over 50% in size
MARV entry inh: inhibitors of Marburg virus binding or cell entry; Potency, µM (titrated, usually from 37.8 µM), inactives show top-dose activity change, negative = inhibition, actives largely listed as inhibitors; Marburg virus pseudotyped entry inhibition, cell reporter; actives 1.8% (n = 300,000); AID 540276; calls by dose curve; tested in HEK293 cells; note: potency is the fitted concentration of half-maximal effect
HCMV inh: human cytomegalovirus inhibition | HFF cells, HCMV-luciferase reporter, 72 h; active compounds read low | actives 4.5% (n = 410,000) | activity change, negative = inhibition, % at 57.5 µM | AID 1259415; in the data active = activity change below about -60%; inconclusive = no clear call, values can overlap the other calls; inactive = above about -39%
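Screen run at 2 compound doses on HFFs infected with reporter HCMV, MOI 1 PFU/cell. Luciferase activity from cell lysates at 72 h post infection gave inhibition relative to buffer-only and Salinomycin wells.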
* = called active by the depositor; ? = inconclusive; . = no result given; + = active, no number; [ ] = remark or other dose. % is set by controls: 0 for no effect and ±100 for the full control effect.

SMILES | HCV inhibitor | FMDV inh | LASV entry inh | MARV entry inh | HCMV inh
CCOC(=O)Cc1c(Sc2ccccc2)c2cc(C)ccc2n1C | -3% | 0% | -1% | ? | -60*
COc1ccc(OC)c(NC(=O)CSc2ccnc(=O)[nH]2)c1 | . | 3% | 18%[46.1 µM] | . | 2
CCOc1ccc(C2CC(=O)c3c([nH]c(C(=O)OCCOc4ccccc4)c3C)C2)cc1 (stereo not drawn) | . | -23% | ? | -1%[46.1 µM] | -106*
CCOc1ccc(NC(=O)c2cc(S(=O)(=O)N3CCc4ccccc43)ccc2F)cc1 | . | -19% | ? | . | ?
CC1C=CC(C(C2C(=O)CC(C)(C)CC2=O)C2C(=O)CC(C)(C)CC2=O)S1 (stereo not drawn) | . | . | . | -6%[46.1 µM] | .
CC(C)COc1ccc(CNC(=S)Nc2ccccc2)cc1Cl | 10µM* | -7% | -12%[46.1 µM] | ? | -26
CCc1c(-c2ccccc2)nc2sc3c(c2c1N)CCCC3 | 25µM* | -50% | ? | ? | -92*
O=C(Cn1cnc2ccccc2c1=O)c1ccc(OC(F)F)cc1 | -5% | 24% | ? | ? | 34
Cc1ccc(NC(=O)C2CCN(C(=O)c3cccs3)CC2)c(C)c1 | 5% | 6% | . | -18%[46.1 µM] | 8
O=S(=O)(c1cccc(Br)c1)N1CCN(C(=S)NCC2CCCO2)CC1 (stereo not drawn) | 7% | 26% | -6% | -20% | -1
CCCCCSc1cc(OC)c(CCN)cc1OC | ? | 0% | ? | ? | -70*
COc1ccc([N+](=O)[O-])cc1NC(=O)C(C)Sc1nc(-c2ccccc2)cs1 (stereo not drawn) | 13µM* | -18% | -9% | ? | 20
CC(C)CCN(C(=O)c1csnn1)C(C(=O)NC1CCCCC1)c1ccc(F)cc1 (stereo not drawn) | -13% | 11% | ? | ? | ?
COc1c(Cl)cc(Cl)cc1/C=N/NC(=O)c1nnn(-c2nonc2N)c1CN1CCC(C)CC1 | ? | -17% | 1%[46.1 µM] | -29%[46.1 µM] | -8
CCCn1c(N)c(C(=O)CSc2nnc(-c3cccs3)n2C2CC2)c(=O)[nH]c1=O | 13% | -8% | 15% | ? | -15
COc1ccc(NC(=O)/C(Cl)=C(/Cl)S(=O)Cc2ccccc2Cl)cn1 (stereo not drawn) | 2.8µM* | 3.2µM* | ? | ? | .
CCOC(=O)c1cc(-c2ccc(C)cc2)n(CC(=O)Nc2ccccc2F)c1C | . | 13% | . | -12%[46.1 µM] | -82*
COCOc1ccc(Br)cc1C(=O)[C@@H]1O[C@@H]1c1cccc(OC)c1 | . | . | . | -17%[14.2 µM] | .
CCOC(=O)[C@]12Cc3cc(Cl)ccc3[C@H]1N(C)C(=O)c1cc(OC)ccc12 | . | 16µM* | . | . | -96*
O=C(CN1CCCc2ccccc21)Nc1cccc(S(=O)(=O)N2CCCC2)c1 | . | 1% | . | . | 0
Cc1ccc(C(C(=O)NCC2CCCO2)N(C(=O)c2snc(C(N)=O)c2N)c2ccc(F)cc2)o1 (stereo not drawn) | -12% | -14% | ? | ? | -75*
COc1ccc(NC(=O)C#Cc2ccccc2)cc1 | -29% | 50% | ? | ? | ?
COC(=O)C1(Cc2cc(-c3ccc(Cl)cc3)no2)CCN(C(=O)OC(C)(C)C)CC1 | 1µM* | -28% | . | . | -2
Cc1ccc(Oc2ccccc2NC(=O)CN2C(=O)NC3(CCCC3)C2=O)cc1 | 11% | 0% | . | . | -106*
Cc1ccc(O)c(NC(=O)COCc2cc(-c3ccco3)on2)c1 | . | -8% | ? | . | +
SMILES | HCV inhibitor | FMDV inh | LASV entry inh | MARV entry inh | HCMV inh
CCC(CO)Oc1cc(NCc2cccc(C(F)(F)F)c2)c2ncn(C(C)C)c2c1 (stereo not drawn) | ? | -18% | . | . | 5
O=C(CCN1C(=O)/C(=C/c2ccccc2Cl)SC1=S)NNC(=O)c1ccccc1O | -30% | 0% | ? | -21%[46.1 µM] | 21
COc1ccc(Br)cc1C(C[N+](=O)[O-])c1c(N)n(C)c(=O)n(C)c1=O (stereo not drawn) | 4µM* | ? | . | . | -100*
CCN(Cc1ccccc1)C1CCN(Cc2ccc(SC)cc2)CC1 | 7.1µM* | -18% | . | 17%[46.1 µM] | ?
CCN(CC)CCOC(=O)c1ccc(NC(=O)c2nn(C)c3c2COc2ccccc2-3)cc1 | . | 13% | ? | -6%[46.1 µM] | -87*
O=C(COc1ccc([N+](=O)[O-])cc1)N1CCN(c2nnc(-c3ccccc3)c3ccccc23)CC1 | 13µM* | ? | . | . | 8
C=CCOc1ccc(C2NC(=S)NC(c3ccccc3)=C2C(C)=O)cc1OC (stereo not drawn) | -13% | 0% | -6%[46.1 µM] | -11%[46.1 µM] | -14
CSc1ncccc1C(=O)N1CCc2nnc(C(NC(=O)c3ccoc3)C(C)C)n2CC1 (stereo not drawn) | . | -12% | . | . | .
CC1CCN(C(=S)Nc2ccc(SC(F)F)cc2)CC1 | ? | 25% | -8% | -24% | -37
COc1ccc2[nH]c3c(c2c1)CCN1C(=O)C(CC(=O)NCC24CC5CC(CC(C5)C2)C4)C[C@H](C(=O)N2CCCCC2)[C@@]31C (stereo partly drawn) | 25µM* | 0% | . | . | -32
CCOC(=O)N1CCN(CC(=O)Nc2nnc(C(F)(F)F)s2)CC1 | 9% | -14% | . | . | -5
COc1ccc(Cl)cc1NC(=O)c1cnc(N2CCCCC2)c2ccccc12 | . | -26% | -19%[46.1 µM] | . | -8
COCCn1c(SCC(=O)c2c(C)[nH]c3ccccc23)nc2cc(C(=O)NC(C)C)ccc2c1=O | . | -15% | -21%[46.1 µM] | . | 18
CCSc1nc(N)c(C#N)c(-c2ccccc2Cl)c1C#N | -28% | -25% | -13% | -1% | -63*
CNC(=O)Cn1c(C)cc(=O)c2cccc(C)c21 | 13% | -13% | ? | -12% | 63
CC(C)(C)NC(=O)C(c1ccccc1)n1c(-c2ccccc2Br)nc2ccccc21 (stereo not drawn) | . | . | . | . | 54
CCOC(=O)[C@]12Cc3cc4c(cc3[C@H]1N(Cc1ccccc1)C(=O)c1ccccc12)OCO4 | ? | -29% | . | . | -18
Cc1cccc(S(=O)(=O)N[C@H]2CC[C@@]34CCCN3C(=O)CCC[C@H]4[C@H]2C)c1 | . | . | . | . | -6
COc1cccc(Nc2nc(-c3sc(NC(=O)c4ccccc4)nc3C)cs2)c1 | -19% | -18% | . | . | -61*
CC(=O)OC(C)(C)/C=C/C(=O)[C@](C)(O)C1[C@H](O)C[C@@]2(C)C3CC=C4C(C[C@H](O)C(=O)C4(C)C)[C@]3(C)C(=O)C[C@]12C (stereo partly drawn) | -19% | 28µM* | . | . | .
Cc1ccn2c(=S)[nH]nc2c1 | . | -11% | . | . | -67*
N#C/C(=C\C=C\c1ccccc1[N+](=O)[O-])C(=O)NC1CCCCC1 | ? | 25µM* | ? | ? | .
CCCn1c2ccc(/C(C)=N\O)cc2c2cc(/C(C)=N/O)ccc21 | 13µM* | -19% | -5% | ? | 45
NC(=O)C1CCN(C(=O)c2cccc(CN3C(=O)c4ccccc4C3=O)c2)CC1 | 5% | -9% | 23% | ? | 7
CN(NS(=O)(=O)c1ccccc1)C(=O)c1ccccc1 | 17% | -15% | 0%[46.1 µM] | -6%[46.1 µM] | -100*
COC(=O)c1ccccc1NC(=O)Cn1cnc2c1c(=O)n(C)c(=O)n2C | -3% | ? | -15% | -6%[46.1 µM] | 19
O=C(NC(Cc1c[nH]c2ccccc12)C(=O)Nc1ccc(F)cc1)c1cccs1 (stereo not drawn) | -9% | -17% | 1.4µM* | ? | ?
CC(=O)N1CCN(c2ccc(NCc3ccccc3)cc2)CC1 | -24% | 0% | 9% | 0% | -13
